According to PubChem BioAssay AID1159580 (chemical genetic matrix, 2015):
About 2,000 (36%) of roughly 5,500 compounds were called active. Not shown: some 18% with an inconclusive outcome. Cut-off read from the data, not from the text of the source: active = normalized growth mostly below about 0.91 (no sharp cut-off); inconclusive = no clear call, values can overlap the other calls; inactive = mostly above about 0.92. The list shows a part of the results.

Test: chemical genetic growth profiling, strain panel (AID 1159580);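 note: tested at 20 µM; growth read once vehicle control cultures reached saturation at 30 °C; 1 = growth at the plate median or of vehicle wells; lower values mean less growth of the strain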
Conditions: S. cerevisiae deletion strains, growth OD

Measured: normalized growth

Cc1ccc(C(O)(c2ccccc2)c2ccccc2)c2ccccc12
inactive: locus YAR019C, strain CDC15, hits give low values 0.992 | locus YBL105C, strain PKC1, hits give low values 0.985 | locus YBR135W, strain CKS1, hits give low values 0.98 | locus YBR136W, strain MEC1, hits give low values 0.983 | locus YBR160W, strain CDC28, hits give low values 0.985 | locus YDL017W, strain CDC7, hits give low values 0.992 | locus YDL028C, strain MPS1, hits give low values 0.985 | locus YDL101C, strain DUN1, hits give low values 0.97 | locus YDL108W, strain KIN28, hits give low values 0.981 | locus YDL132W, strain cdc53, hits give low values 0.976 | locus YDL214C, strain PRR2, hits give low values 0.963 | locus YDR052C, strain DBF4, hits give low values 0.992 | locus YDR054C, strain cdc34, hits give low values 0.988 | locus YDR226W, strain ADK1, hits give low values 0.983 | locus YDR477W, strain SNF1, hits give low values 0.975 | locus YER123W, strain YCK3, hits give low values 1 | locus YER133W, strain GLC7, hits give low values 0.998 | locus YFL009W, strain cdc4, hits give low values 0.982 | locus YFL029C, strain CAK1, hits give low values 0.993 | locus YFR003C, strain YPI1, hits give low values 0.988 | locus YFR019W, strain FAB1, hits give low values 0.952 | locus YFR028C, strain CDC14, hits give low values 0.979 | locus YGR040W, strain KSS1, hits give low values 0.947 | locus YGR052W, strain FMP48, hits give low values 0.982 | locus YGR092W, strain DBF2, hits give low values 0.907 | locus YHR030C, strain SLT2, hits give low values 1.02 | locus YHR079C, strain IRE1, hits give low values 0.996 | locus YHR082C, strain KSP1, hits give low values 1 | locus YHR205W, strain SCH9, hits give low values 0.858 | locus YIL147C, strain SLN1, hits give low values 0.993 | locus YJL095W, strain BCK1, hits give low values 0.904 | locus YJL128C, strain PBS2, hits give low values 0.926 | locus YJL157C, strain FAR1, hits give low values 0.997 | locus YJR016C, strain ILV3, hits give low values 0.995 | locus YJR066W, strain TOR1 (second series), hits give low values 0.963 | locus YJR066W, strain TOR1, hits give low values 1.01 | locus YKL048C, strain ELM1, hits give low values 0.965 | locus YKL067W, strain YNK1, hits give low values 0.975 | locus YKL101W, strain HSL1, hits give low values 0.953 | locus YKL193C, strain SDS22, hits give low values 0.989 | locus YKL203C, strain TOR2, hits give low values 1.01 | locus YLR113W, strain HOG1, hits give low values 0.936 | locus YLR133W, strain CKI1, hits give low values 0.949 | locus YLR403W, strain SFP1, hits give low values 0.916 | locus YML070W, strain DAK1, hits give low values 0.959 | locus YMR001C, strain CDC5, hits give low values 0.988 | locus YMR205C, strain PFK2 (second series), hits give low values 0.976 | locus YMR277W, strain FCP1, hits give low values 0.991 | locus YNL006W, strain LST8, hits give low values 0.984 | locus YNL020C, strain ARK1, hits give low values 0.955 | locus YNL161W, strain CBK1, hits give low values 0.98 | locus YNL183C, strain NPR1, hits give low values 0.987 | locus YNL207W, strain RIO2, hits give low values 0.991 | locus YNL222W, strain SSU72, hits give low values 0.983 | locus YNL307C, strain MCK1 (second series), hits give low values 0.904 | locus YOL078W, strain AVO1, hits give low values 0.979 | locus YOL136C, strain PFK27, hits give low values 0.929 | locus YOR061W, strain CKA2, hits give low values 0.979 | locus YOR119C, strain RIO1, hits give low values 1.05 | locus YOR231W, strain MKK1, hits give low values 0.966 | locus YOR329C, strain SCD5, hits give low values 0.992 | locus YPL031C, strain PHO85, hits give low values 0.983 | locus YPL153C, strain RAD53, hits give low values 1 | locus YPL204W, strain HRR25, hits give low values 0.956 | locus YPL209C, strain IPL1, hits give low values 0.983 | locus YPL256C, strain CLN2, hits give low values 1.04 | locus YPR025C, strain CCL1, hits give low values 0.99 | locus YPR106W, strain ISR1, hits give low values 0.97 | locus YPR111W, strain DBF20, hits give low values 0.953 | strain NNK1, hits give low values 0.976 | strain TSCII, hits give low values 0.982
